Results on 27 molecules are retold here after PubChem BioAssay.

Residues, ends and D or L forms follow the SMILES beside them. *: point of attachment. Cbz = O=C(OCc1ccccc1)*; CH2Cl = ClC*

The target of test [1] is Tumor necrosis factor receptor superfamily member 10B (Homo sapiens) (UniProt O14763). In words: viability loss of caspase-8 NB7 cells with TRAIL – with/without TRAIL, luminescence panel, confirmation (AID 651596). The note with it: NB7 neuroblastoma + caspase-8, TRAIL sensitization, NB7 Caspase-8, with TRAIL, mean of runs, at 10 µM, stronger effect = higher value.
Chain of Tumor necrosis factor receptor superfamily member 10B (Homo sapiens) (O14763 whole entry, looked up): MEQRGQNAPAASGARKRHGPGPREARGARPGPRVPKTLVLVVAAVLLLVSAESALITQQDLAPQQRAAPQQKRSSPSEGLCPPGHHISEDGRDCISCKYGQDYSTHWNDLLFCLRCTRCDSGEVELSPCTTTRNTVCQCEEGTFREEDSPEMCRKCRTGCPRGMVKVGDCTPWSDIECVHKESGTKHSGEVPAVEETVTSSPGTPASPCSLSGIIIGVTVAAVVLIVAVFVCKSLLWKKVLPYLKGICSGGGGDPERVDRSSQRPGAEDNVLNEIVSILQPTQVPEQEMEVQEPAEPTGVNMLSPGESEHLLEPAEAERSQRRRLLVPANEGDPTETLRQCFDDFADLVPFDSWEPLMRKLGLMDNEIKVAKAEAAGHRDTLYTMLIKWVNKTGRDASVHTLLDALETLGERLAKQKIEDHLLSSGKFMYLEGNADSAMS
Assay in test [2]: as above
The note with it: NB7 neuroblastoma + caspase-8, without TRAIL, NB7 Caspase-8, without TRAIL, mean of runs, at 10 µM.

For the molecule `Cc1ccc(C(=O)Nc2ccc3ccccc3n2)cc1`, the activity is 58.6% in test [1] and 58.2% in test [2].
On the same counts, the results for `CN(C)c1ccc(-c2nc3ccccn3c2/N=C/c2ccc(Br)cc2)cc1` are 69.3% and 47%.
On the same counts, the results for `O=C1c2cccc3c([N+](=O)[O-])ccc(c23)C(=O)N1c1ccccn1` are 91.4% and 99.4%.
Take `CCOc1ccc(-c2c(C#N)c(N)nc3c2c(=O)n(C)c(=O)n3C)cc1OC`: the activity in test [1] was -4.4%; in test [2], -21.2%.
For `COc1ccc(/C=N\n2nnc3ccccc32)cc1`, the activity in test [1] was found to be 53.3%; in test [2], 42.7%.
Regarding `Cc1ccccc1C(=O)N1CCN(c2ccc(NC(=O)c3ccc([N+](=O)[O-])o3)cc2)CC1`, the activity was 86% in test [1] and 99.5% in test [2].
Turning to `O=C(Cn1ncc(Cl)c(Cl)c1=O)NC(=O)NC1CCCCC1`, the activity in test [1] and in test [2] was 99.3% throughout.
With `FC(F)(F)c1cccc(CC2CN(Cc3ccccc3)Cc3ccccc3N2c2cc(Cl)cc(Cl)c2)c1` (centres undefined), the activity in test [1] is 1.05%; in test [2] it was -5.7%.
`CCc1ccc(-c2cn3nc(C)c(C)nc3n2)cc1`: the activity was 75.3% in test [1] and 63.9% in test [2].
With `O=C(/C=C/Nc1ccccc1)c1ccccc1`, the activity in test [1] was 63.1%; in test [2], 44.8%.
Turning to `O=C(N/N=C/C=C/c1ccccc1)c1cc2c(ccc3ccccc32)o1`, the activity came to 62.1% in test [1] and 56.4% in test [2].
The corresponding values for `Cn1c(=O)[nH]c(=O)c2c1nc([N+](=O)[O-])n2Cc1ccccc1` are 60.5% and 96.2%.
For the molecule `Cc1ccnc(NC(=O)c2ccc3c(c2)OCO3)c1`, the activity worked out at 82.5% in test [1] and 82.9% in test [2].
As for `CC1(C)N=C(N)N=C(N)N1c1ccc(OCCCOc2ccccc2)c(Cl)c1`, the activity in test [1] is 59.8%; in test [2], 64.1%.
Take `Cc1ccc(-c2nc3cc(N)ccc3o2)cc1`: the figures for the activity in test [1] and in test [2] were 69.2% and 60%, respectively.
As to `CC(C)CC(NC(=O)OCc1ccccc1)C(=O)NC(Cc1ccccc1)C(=O)CCl` (stereo not drawn) (Cbz-Leu-Phe-CH2Cl; configuration not given here), the figures for the activity in test [1] and in test [2] were 62.3% and 98%, respectively.
For `N=c1cc(C2(O)CCCCC2)n2c(nc3ccccc32)s1`, the activity was determined as 93.5% in test [1] and 89% in test [2].
Regarding `CNc1ncnc(Sc2nc(N)nc3nc[nH]c23)c1[N+](=O)[O-]`, the activity in test [1] stood at 72%; in test [2], 77.6%.
For `CC(=O)c1sc(NC(=O)c2ccc(C(C)(C)C)cc2)nc1C`, the activity worked out at 30.1% in test [1] and 35.9% in test [2].
Take `Cc1ccnc(NC(=O)c2ccc(Br)s2)c1`: the activity was 52.3% in test [1] and 53% in test [2].
The corresponding values for `COc1ccc(C=C2CCc3ccccc3C2=O)cc1` are 90.9% and 91.4%.
As for `COc1ccc(C(=O)Nc2ccc3c(c2)OCCO3)cc1`, the activity in test [1] worked out at 77.6%; in test [2], 70%.
In the case of `Cc1ccc(-c2nc3cc(N)ccc3o2)c(C)c1`, the activity in test [1] is 61%; in test [2], 49.5%.
Turning to `O=C(N/N=C/c1cn(-c2ccccc2)nc1-c1cc2ccccc2o1)c1cccnc1`, the figures for the activity in test [1] and in test [2] were 61.2% and 50.2%, respectively.
The corresponding values for `Cn1c(N/N=C/c2cc3ccccc3nc2Cl)nc2ccccc21` are 92.3% and 94%.
Take `Cc1ccc(CS(=O)(=O)c2ncc(Cl)c(C(=O)Nc3ccc(OC(F)F)cc3)n2)cc1`: the activity in test [1] is 5.62%; in test [2] it was -6.55%.
Turning to `Cc1ccc(Nc2nc(N)nc(CCl)n2)cc1`, the activity in test [1] amounted to 98.9%; in test [2], 97.5%.
